# An excerpt weighted towards active compounds, which were near 27% of everything screened.
# CYP2C9 inhib: human CYP2C9 inhibition. CYP2C9 Supersomes, luciferin-H conversion, luminescence. inhibition, % at 5 µM. hit rate 20% among 96,000. AID 777;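 active means blocking of liver enzyme CYP2C9 beyond about 50% at 5 µM, limit read from the data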
# CYP2C19 act: activators of human cytochrome P450 2C19 | P33261 | recombinant CYP2C19, luciferin-H EGE luminescence; hits give high values; 0 = fully inhibited enzyme, 1 = untreated enzyme | activation factor at 5 µM | 96,000 tested, under 10 active | AID 1025;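 active means activation factor of at least 2 at 5 µM in the primary screen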
# Target sequence (P33261 whole entry, looked up): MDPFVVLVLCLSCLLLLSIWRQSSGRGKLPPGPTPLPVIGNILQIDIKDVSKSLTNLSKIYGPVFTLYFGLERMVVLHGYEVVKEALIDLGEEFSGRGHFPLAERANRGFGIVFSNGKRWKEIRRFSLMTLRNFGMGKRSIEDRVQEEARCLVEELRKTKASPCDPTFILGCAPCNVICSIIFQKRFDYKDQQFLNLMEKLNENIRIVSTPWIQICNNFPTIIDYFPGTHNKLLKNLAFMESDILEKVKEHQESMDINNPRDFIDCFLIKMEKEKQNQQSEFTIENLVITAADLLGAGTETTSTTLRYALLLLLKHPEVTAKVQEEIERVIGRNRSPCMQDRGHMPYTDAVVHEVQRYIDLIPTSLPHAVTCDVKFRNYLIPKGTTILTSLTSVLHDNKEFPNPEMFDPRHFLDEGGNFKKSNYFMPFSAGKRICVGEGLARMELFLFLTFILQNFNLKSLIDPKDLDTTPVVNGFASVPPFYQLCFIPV
# CYP2C9 activ: CYP2C9 (human) activation | activation factor at 5 µM | recombinant CYP2C9, luciferin-H conversion, luminescence; hits give high values; factor 1 = untreated enzyme, 0 = blocked | hit rate 1.4% among 96,000 | AID 1024 | P11712;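 active means activation factor of 2 or more for CYP2C9 at a 5 µM dose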
# Cav3 T inh: inhibitors of human Cav3.2 T-type calcium channel | Cav3.2-expressing cells, Fluo-4 calcium fluorescence FDSS; hits give low values | AID 449739 | B-score at 10 µM | hit rate 4% among 100,000;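 active means single-dose well whose peak fluorescence ratio is a statistical outlier from its plate by either plate-standardised score or position-corrected B-score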
# CYP2C19 inhib: human CYP2C19 inhibition | CYP2C19 Supersomes, luciferin-H EGE luminescence, 30 min | inhibition, % at 5 µM | hit rate 21% among 96,000;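 active means CYP2C19 inhibition above a set limit at 5 µM in the primary screen, cut at about 50% in these data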
# Numbers stand for hits; . = inactive; / = no result shown.
SMILES,CYP2C9 inhib,CYP2C19 act,CYP2C9 activ,Cav3 T inh,CYP2C19 inhib
OCC#Cc1cnc2ccccc2c1,.,.,.,.,.
COc1ccc2c(c1)CC/C(=C\c1ccc(OC)c(Cn3cccn3)c1)C2=O,91,.,.,.,97
CCCc1cc(C(=O)Nc2cccc(Cl)c2)no1,.,.,.,.,66
Cc1ccc(-c2nn(-c3ccccc3)cc2C=C2C(=O)CC(C)(C)CC2=O)cc1,/,/,/,.,/
Nc1cc(C(=O)O)ccc1Nc1ccc(F)c(F)c1,.,.,.,.,.
Cc1c(NC(=O)c2ccc(COc3ccc4ccccc4c3)o2)c(=O)n(-c2ccccc2)n1C,.,.,.,.,.
Cc1cccc(NC(=O)CSc2nc(N)c(NC(=O)c3cccs3)c(=O)[nH]2)c1,/,/,/,.,/
Cc1sc2nc(CN(CCc3ccccc3)C(=O)c3ccco3)[nH]c(=O)c2c1C,.,.,.,.,.
CC1CC(C)CN(CC(=O)N2CCCc3c2c(=O)oc2ccc(OCc4ccccc4)cc32)C1 (configuration not stated),85,.,.,.,75
Cc1ccc(N2C(=O)c3cccc4c(N5CCN(C)CC5)ccc(c34)C2=O)c2cccnc12,.,.,.,-4.31,.
O=C(Nc1ccc(Cn2cccn2)cc1)c1ccc(COc2cccc(Br)c2)cc1,83,.,.,-4.7,57
N[C@@H](Cc1ccc(O)cc1)c1nnc([C@H](CC(=O)O)NC(=O)C2CCNCC2)o1,/,/,/,.,/
CC(C)Oc1ccc(CNC(=S)N/N=C/c2cccnc2)cc1,.,.,.,.,.
O=c1sc2ccccc2n1COc1ccc(Cl)cc1,94.1,.,.,.,99.7
CS(=O)(=O)N(CC(=O)NCC1CCCO1)c1ccc(Cl)c(Cl)c1 (configuration not stated),.,.,.,.,.
Cc1csc(NC(=O)CSc2nc(C(C)C)nc3c2c(=O)n(C)c(=O)n3C)n1,/,/,/,.,/
CC1=CC=CC2=NC(=O)CC(C)(C(=O)N(CC(=O)NC3CCCC3)c3ccccc3C)N12 (configuration not stated),.,.,.,.,.
CC(=O)c1ccc(-c2nc3c4ccccc4ccn3c2C(C)=O)o1,.,.,.,/,.
O=C(c1noc2c1CCc1ccccc1-2)N1CCCc2ccccc21,.,.,.,.,51.8
CCOC(=O)CC1=C(C#N)C(c2cccnc2)C(C(=O)OCC)=C(N)O1 (configuration not stated),75,.,.,.,73
Cc1cccc(-n2ncc3c(NCCCO)ncnc32)c1,64,.,.,.,.
CC(C)(C)NC(=O)COC(=O)c1cncc(Br)c1,.,.,.,.,.
COC(=O)c1cc(NC(=O)Cc2ccc(OC)cc2)cc(C(=O)OC)c1,84,.,.,.,.
Cn1cc(C(=O)c2ccc(Cl)cc2Cl)cc1C(=O)N/N=C(\N)COc1ccccc1,.,.,.,-6.6,.
COc1ccc(S(=O)(=O)Nc2cc(C)cc(C)n2)c2ccccc12,.,.,.,.,.
SMILES,CYP2C9 inhib,CYP2C19 act,CYP2C9 activ,Cav3 T inh,CYP2C19 inhib
c1cncc(-c2nnc(SCc3cccc4ccccc34)o2)c1,.,.,.,/,.
COCCNC(=O)c1ccccc1NS(=O)(=O)c1ccc(Br)s1,91,.,.,.,72
CCOC(=O)C1CCCN(S(=O)(=O)c2ccc(Br)c(OC)c2)C1 (configuration not stated),.,.,.,.,71
CCC(=O)Nc1cccc(NC(=O)CSc2nnnn2Cc2ccccc2)c1,53.3,.,.,.,.
O=C(NNC(=O)c1cc(O)c(O)c(O)c1)NC1CCCCC1,.,.,.,.,.
COc1ccc(Br)cc1C1CC(=O)N2CN(C)CSC2=C1C#N (configuration not stated),88,.,.,.,60
Cc1cc(C)n(CC(O)COc2ccccc2C(=O)Nc2ccccc2)n1 (configuration not stated),88.3,.,.,.,90.7
O=C(CCCN1C(=O)c2ccccc2C1=O)N1CCN(c2ccccn2)CC1,.,.,.,.,.
NC(=O)C1(N2CCCCC2)CCN(C(=O)CCCn2c(=O)[nH]c3ccsc3c2=O)CC1,.,.,.,.,.
CCc1nc(SCc2cccnc2)c2c(=O)n(C)c(=O)n(C)c2n1,.,.,.,.,94
CCCCSc1nnc(NC(=O)CCc2ccccc2)s1,56,.,.,.,.

# Screening results from PubChem.
